Laboratory results from PubChem BioAssay (NCI).
Compounds without any hit were thinned out: in the full panel of roughly 83,000, 20% have a hit.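 Compound tested at a single concentration for 48 hours in 96-well plates; a percent growth value below 10 was scored as active.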 Activity calls are given as the source filed them.

What follows are molecules tested on COLO 205 colon (assay: NCI-60 one-dose screen, 48 h (100 = growth as untreated, 0 = no growth, -100 = all killed)). Settings: 10 µM unless noted.

Row | SMILES | growth
1 | NC(=O)n1c(=O)n(-c2cccc(C(F)(F)F)c2)c(=O)c2cc(-c3ccc(F)cc3F)ccc21 | 87.5% (inactive)
2 | Cn1c(SCC(=O)c2ccco2)nc2ccccc2c1=O | 118% (inactive)
3 | C=C(C)[C@@H]1CC[C@]2(C(=O)O)CC[C@]3(C)[C@H](CC[C@@H]4[C@@]5(C)C/C(=C/c6ccccn6)C(=O)C(C)(C)[C@@H]5CC[C@]43C)[C@@H]12 | 54.7% (inactive)
4 | CCc1cc2c(cc1Cl)nc1c(=O)[nH]c(=O)nc-1n2CCOCC(C)(C)C | 58.2% (inactive)
5 | O=C(Nc1ccc(N2CCOCC2)cc1)Nc1ccc2c(ccn2C(=O)c2cccc(F)c2)c1 | 82.1% (inactive)
6 | C#CCOc1cccc(-c2nc(N)nc(Nc3ccccc3SSc3ccccc3Nc3nc(N)nc(-c4cccc(OCC#C)c4)n3)n2)c1 | 114% (inactive)
7 | CN1CCN(Cc2ccc(NC(=O)c3cncc(C#Cc4cnc5ccc(OCCCS(C)(=O)=O)nn45)c3)cc2C(F)(F)F)CC1 | -66.9% (active)
8 | CNC(=O)c1cc(-n2ccc3cc(NC(=O)Nc4ccc(N5CCN(C)CC5)c(C(F)(F)F)c4)ccc32)ccn1 | 90.8% (inactive)
9 | Nc1cc(C(=O)N/N=C\c2ccc(OC(F)F)c(OC3CCCC3)c2)nn1CC(O)c1ccccc1 (stereo not given) | 112% (inactive)
10 | CNC(=O)Nc1ccc(Nc2cc(-c3ccc(-n4cccn4)cc3)[nH]n2)c(C)c1 | 124% (inactive)
11 | Cc1nc(/N=C(N)/N=C(\N)c2cccc(Br)c2)sc1C | 55.6% (inactive)
12 | Brc1cccc(-c2cc(-c3ccc4c(c3)OC=CO4)[nH]n2)c1 | 36.1% (inactive)
13 | Cc1ccc2c(n1)C(=O)C(Cl)=C(Nc1ccc(C)c(C)c1)C2=O | 105% (inactive)
14 | CN1CCN(Cc2ccc(NC(=O)c3cncc(C#Cc4cnc5ccc(N)nn45)c3)cc2C(F)(F)F)CC1 | -41.8% (active)
15 | O=C1[C@@H]2Cc3c([nH]c4ccccc34)[C@@H](c3ccc(Cl)cc3)N2C(=O)CN1C1CCN(Cc2ccccc2)CC1 | 46.4% (inactive)
16 | CN1CCN(c2ccc(C(=O)/C=C/c3cc(F)cc(C(F)(F)F)c3)cc2)CC1 | 100% (inactive)
17 | CCCc1cc2cc(-n3nc(CC)c4c3CC(C)(C)CC4=O)cc(NC3CCC(O)CC3)c2c(=O)[nH]1 (stereo not given) | 8.47% (active)
18 | O=C1[C@@H]2Cc3c([nH]c4ccccc34)[C@H](c3ccc(Br)cc3)N2C(=O)CN1C1CCN(Cc2c(Cl)cccc2Cl)CC1 | 105% (inactive)
19 | CC1(C)CC[C@]2(C(=O)NCCCCCCN(CCCN)CCCN)CC[C@]3(C)C(=CC[C@@H]4[C@@]5(C)CC[C@H](O)C(C)(C)[C@@H]5CC[C@]43C)[C@@H]2C1 | 102% (inactive)
20 | N#Cc1c(-c2cccs2)cc(-c2cnccn2)nc1SCC(=O)N/N=C/c1ccccc1 | 66.2% (inactive)

Row | SMILES | growth
21 | Cc1ccc(S(=O)(=O)NCCCNc2nccc(-c3[nH]c(-c4ccccc4)nc3-c3ccc(F)c(O)c3)n2)cc1 | 91.9% (inactive)
22 | COc1ccc2c(c1)c(-c1nc(N)nnc1-c1c[nH]c3ccccc13)cn2C | 29.3% (inactive)
23 | COC(=O)c1ccc(NC2=C(Cl)C(=O)c3nc(C)ccc3C2=O)cc1 | 111% (inactive)
24 | N#Cc1c(-c2cccs2)cc(-c2cnccn2)nc1SCC(=O)N/N=C/c1ccncc1 | 118% (inactive)
25 | Cc1ccc2c(n1)C(=O)C(Cl)=C(Nc1cccc(C(F)(F)F)c1)C2=O | 106% (inactive)
26 | C#CCN(C)CCCOc1ccc(NCc2ccc(/C=C/C(=O)NO)cc2)cc1Cl | -24.4% (active)
27 | CC1=C(SCC(=O)OCCCCCC(C)C)C(=O)c2ccccc2C1=O | 125% (inactive)
28 | Cc1ccc2c(n1)C(=O)C(Cl)=C(Nc1ccc(C#N)cc1)C2=O | 79.6% (inactive)
29 | COc1cccc(N2CCN(C3=C(Cl)C(=O)c4ncccc4C3=O)CC2)c1 | 91.9% (inactive)
30 | Clc1ccc2[nH]cc(-c3cncn3CCc3ccc4c(c3)OCO4)c2c1 | 80.5% (inactive)
31 | CN1CCN(c2ccc(Nc3nc(NCCNS(=O)(=O)c4ccc5ccccc5c4)c4sccc4n3)cc2)CC1 | 13.3% (inactive)
32 | Cc1[nH]c(C(=O)Nc2ccc(C(=O)NCC3CCNCC3)cc2OC(C)C)c(Cl)c1Cl | -13.3% (active)
33 | Nc1ncc(-c2ccc3ncnc(NCc4ccccc4)c3c2)cn1 | 69.3% (inactive)
34 | O=C(NNc1nc2cc(F)cc(F)c2n2cccc12)c1cccnn1 | 16.3% (inactive)
35 | CCCc1[nH]c(-c2cc(N)ccc2Cl)c2c1C(=O)CCCC2 | 121% (inactive)
36 | O=C(CSc1nnc(-c2ccc(Cl)cc2)n1-c1ccccc1)Nc1ccccc1Cl | 88.7% (inactive)
37 | CN(C)S(=O)(=O)c1ccc(-c2nc(C(Cl)Cl)nc3cc(-c4ccc(F)cc4)nn23)cc1 | 2.25% (active)
38 | C1=CC(c2nn3c(-c4ccccc4)nnc3s2)=Cc2ccccc2O1 | 90.2% (inactive)
39 | COc1ccccc1N1CCN(C2=C(Cl)C(=O)c3ncccc3C2=O)CC1 | 106% (inactive)
40 | O=C(COc1ccc(/C=C2\C(=O)Nc3ccc(F)cc32)cc1)Nc1ccccc1 | 113% (inactive)
